60 compounds from PubChem BioAssay AID1962 (The Scripps Research Institute Molecular Screening Center, 2009) can be followed below.

Structures are written as SMILES. The campaign covered roughly 300,000 compounds. About 2,500 (0.83%) were called active.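 How the source made its calls: active means inhibition above the mean of all tested compounds plus 3 SD, set per screening campaign (cut at about 24% in these data); inactive means the rest.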 The list comes from a sample in which actives are over-represented; it also holds similar structures and randomly drawn compounds.

The test system of this experiment is tRNA 2'-phosphotransferase TPT1 (Candida albicans SC5314). The experiment can be described thus: tRNA 2'-phosphotransferase blockers, C. albicans – biochemical, fluorescence polarization, primary screen (AID 1962).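 Further: plate controls were DMSO alone for no effect and ferristatin control at 100 nM for full effect.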 The following applies: recombinant caTPT1, FP RNA substrate dephosphorylation; at 5 µM; hits give high values. (In general: Fluorescence polarisation rises when a labelled molecule tumbles more slowly, as on binding a larger partner.)
By inhibition is commonly meant the change of the read-out against control, counted positive when it falls. For the compound `COc1ccc(C(=O)CC(=O)c2ccc(C)cc2)c(O)c1`, the inhibition was -1.28% (inactive).

As to `CC(C)NS(=O)(=O)c1ccc(NC(=O)c2cccnc2)cc1`, the inhibition was 6.23% (inactive). Next, `Cc1ccc(-n2c(C)cc(/C=N/Nc3ccc([N+](=O)[O-])cn3)c2C)c(C)c1`: 66.7% (active); `COc1cc(/C=C2/C(=O)NN(c3ccc(F)cc3)C2=O)cc([N+](=O)[O-])c1O`: -1.74% (inactive).

As to `CC(C)OCCCNc1nc2c(c(=O)n(Cc3ccccc3F)c(=O)n2C)n1C`, the inhibition is 2.3% (inactive). Next, `O=C1NN(c2ccccc2)C(=O)/C1=C/c1ccc(-c2cccc(C(=O)O)c2)o1`: -6.86% (inactive); `CCN(CC)C(=O)CSC(Nc1cccc(F)c1)=C(C#N)C#N`: 62.4% (active). For the compound `N#C/C(=C(/O)COC(=O)COc1ccc(Cl)cc1)c1nc2ccccc2[nH]1`, the inhibition is 35% (active). Next, `COc1cc2c(cc1O)[C@H](Cc1ccc(Oc3cc(C[C@@H]4NCCc5cc(OC)c(O)cc54)ccc3O)cc1)NCC2`: 30% (active). Next, `CCN1CCN(C(=O)Cn2nc(C)n3c(cc4c(OC)cccc43)c2=O)CC1`: 1.92% (inactive); `CCOc1ccc(N=Cc2c(O)n(-c3cccc(C)n3)c(=O)c3ccccc23)cc1`: 1.89% (inactive); `Cc1ccc(N=C2NC(=O)/C(=C/C=C/c3ccco3)S2)cc1C`: 25.4% (active). Next, `Cc1cccc(NC(=O)c2cccc(S(=O)(=O)N3CCCC3)c2)n1`: -1.41% (inactive); `CCc1cccc(C)c1N(C(=O)Cn1c(CO)nc2ccccc21)C(C)COC` (stereo not given): -1.41% (inactive); `CCN(CC)P(=O)(Nc1ccc(SC(F)F)cc1)c1ccc(N(C)C)cc1NC(=O)c1ccco1` (stereo not given): -3.15% (inactive).

In the case of `CCn1c(/C=C/c2ccc([N+](=O)[O-])o2)nc2ccccc2c1=O`, the inhibition is 25.2% (active).

`Cc1ccc(N=Cc2c(O)cc(C)oc2=O)c(C)c1`: the inhibition is 9.41% (inactive). Next, `CCOC(=O)/C=c1\s/c(=C\c2ccc(C#N)cc2)c(=O)n1CC(=O)Nc1cccc(C)c1C`: 1.41% (inactive); `COc1ccc(Cn2c(C)c(C)c(C#N)c2NC(=O)Nc2ccc(F)cc2)cc1`: 0.17% (inactive). Next, `COC(=O)c1[nH]c2ccccc2c1NC(=O)CN1CCCc2ccccc21`: 11.9% (inactive); `CN(C)S(=O)(=O)c1cccc(-c2nn(-c3ccccc3)cc2/C=C2\SC(=S)N(CC(=O)O)C2=O)c1`: -1.23% (inactive).

As to `CN(C)c1ccc(/C=C2\NC(=S)N(Cc3ccccc3)C2=O)cc1`, the inhibition was 196% (active). Next, `COC(=O)c1cc(S(=O)(=O)NCC2CCN(Cc3ccc(Cl)cc3)CC2)cn1C`: -1.04% (inactive); `COc1ccc(C2=NOC3(CC(=O)N(c4ccc(Cl)cc4)C3=O)C2)c(OC)c1` (stereo not given): -4.26% (inactive); `CCc1ccc(Nc2n[n+](-c3ccccc3)c(-c3cccc(Cl)c3Cl)s2)cc1`: -1.82% (inactive).

In the case of `Cc1c(-c2ccccc2)cn2c1-c1ccc(C)n1CC2`, the inhibition was 49% (active). Next, `O=C(CC12CC3CC(CC(C3)C1)C2)Nc1ccc2c(c1)COC2=O`: -3.75% (inactive); `Fc1cc(F)c2nc(Nc3nc4c(F)cccc4s3)sc2c1`: -0.65% (inactive). As to `CCCc1nc2c(C)cc(-c3nc4ccccc4n3C)cc2n1Cc1ccc(-c2ccccc2C(=O)O)cc1`, the inhibition is 1.15% (inactive).

Turning to `CC(C)(C)C(=O)Nc1ccc(C(=O)N/N=C/c2ccccc2OC(=O)c2ccc(Cl)cc2Cl)cc1`, the inhibition is -2.72% (inactive). As for `COc1ccc2c(c1)CCNC2Cc1ccc(OC)c(O)c1` (stereo not given), the inhibition is -2.2% (inactive). Next, `COc1ccc(/C=C(\C#N)C(=O)ONC2=NCCCCC2)cc1`: 0.43% (inactive); `Cc1ccc(NS(=O)(=O)c2ccc(N/N=C/c3ccccc3OCC(=O)O)c([N+](=O)[O-])c2)c(C)c1`: -2.41% (inactive); `Cc1sc2nc(CSCC(=O)Nc3c(Cl)cccc3Cl)[nH]c(=O)c2c1C`: 17.1% (inactive). As to `COc1ccc(CN(C)C(=S)Nc2ccc(Cl)cc2Cl)cc1`, the inhibition is -3.43% (inactive). Next, `O=C(NC1CCCCC1)C1CCCN(S(=O)(=O)c2ccc(Br)s2)C1` (stereo not given): -22.4% (inactive); `O=C(Nc1ccc(S(=O)(=O)Nc2nccs2)cc1)c1cc(-c2ccncc2)nc2ccccc12`: 42.7% (active); `COCCNC(=O)C1CCN(C(=O)C2CC(=O)N(c3ccc(C)cc3)C2)CC1` (stereo not given): 1.54% (inactive). Next, `O=C(N/N=C/c1ccccn1)c1cccnc1`: -1.95% (inactive); `CCOC(=O)[C@H]1[C@H]2COc3ccc(Cl)cc3[C@@H]2N2C(=O)c3cc(C)ccc3NC(=O)[C@@]12C`: 2.94% (inactive); `COc1ccc2cc(C(=O)C3CCCN(C(=O)c4sc(C)nc4C)C3)ccc2c1` (stereo not given): -0.57% (inactive). Next, `O=C(Nc1ccccc1N1CCCC1)c1ccc(F)c(S(=O)(=O)N2CCOCC2)c1`: 0.87% (inactive); `CCOC(=O)CNC(=O)/C(=C\c1ccc(F)cc1)NC(=O)c1ccccc1`: -8.38% (inactive); `O=C(Cc1c[nH]c2ccccc12)OCCOC(=O)Cc1c[nH]c2ccccc12`: 0.4% (inactive).

For the compound `COC(=O)Cc1[nH]n(-c2nc3ccccc3s2)c(=O)c1C(C)=Nc1ccc(OC)cc1`, the inhibition was 1.09% (inactive). As for `O=C1CN(C(=O)c2ccccc2F)C(c2ccc(F)cc2)c2cc(F)ccc2N1` (stereo not given), the inhibition is 0.25% (inactive).

As for `COc1cc(/C=C2/C(=O)NN(c3cccc(Cl)c3)C2=O)cc(Br)c1O`, the inhibition is 130% (active). Next, `Cc1ccc(S(=O)(=O)N2[C@@H](c3cccc(Cl)c3)C(C(=O)O)=CC[C@H]2c2ccc(Cl)c(Cl)c2)cc1`: 0.18% (inactive); `CC(=O)N1c2ccccc2N(Cc2ccc([N+](=O)[O-])cc2)C(=O)C1(C)C`: 9.11% (inactive). On to `O=C(Nc1ccc(Cl)c(Cl)c1)N1CC=C(c2ccccc2)CC1`, for which the inhibition was -0.49% (inactive). Next, `CC1=CC2=NC(=O)/C(=C/c3coc4ccccc4c3=O)C(=N)N2O1`: 34.6% (active). Next, `COc1cc(/C=N\Nc2ccc([N+](=O)[O-])cn2)ccc1OCC(=O)O`: 1.83% (inactive); `Cc1ccc2[nH]c(=O)c(CC(=O)O)c(-c3ccccc3)c2c1`: -1.99% (inactive); `COc1cc(/C=C2\C(=N)N3N=C(CC(=O)N4CCOCC4)SC3=NC2=O)cc(OC)c1OC`: 1.57% (inactive). Next, `N#C/C(C(=O)N1CCOCC1)=C1/SC(Cc2ccc(F)cc2)C(=O)N1c1ccccc1` (stereo not given): 19.8% (inactive); `CSC1=N/C(=C\C=C\c2cccs2)C(=O)S1`: 35.6% (active); `C/C(=C/C(=O)N1CCN(C)CC1)C(=O)O`: 3.89% (inactive).

As to `O=C(Nn1c(-c2ccccc2)nc2ccccc2c1=O)c1ccc([N+](=O)[O-])cc1`, the inhibition is -2.22% (inactive). As to `O=S(=O)(c1ccc(F)cc1)N1CCN(C(=S)NCc2ccco2)CC1`, the inhibition is 1.64% (inactive).

For `CCN(CC)c1ccc(/C=N/NC(=O)c2cnccn2)c(O)c1`, the inhibition is 1.75% (inactive).
